Test results taken from the supplement of paper PMC8728848.
This excerpt belongs to a sample that is enriched for the strongest signals.

Legend:
Experiment in all cases: glycan array binding signal (z-score within array); higher = stronger binding
Conditions in all cases: glycan notation: IUPAC condensed, linker removed
[1] = biological target: Gal(b1-4)GlcNAc(b1-6)[Gal(b1-4)GlcNAc(b1-3)]GalNAc
In short: (§1)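 Glycan array data came from 3228 arrays in the Consortium for Functional Glycomics database, and only arrays with an available protein sequence were kept. Glycan names were put into IUPAC-condensed notation, and columns mapping to the same glycan were averaged. The binding signal is a within-array Z-score, averaged across arrays of one protein sequence run at different concentrations or buffers and across linkers. A negative Z-score can be read as non-binding.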

Gal3S(b1-3)GalNAc = biological target: Gal3S(b1-3)GalNAc
In short: as §1

Gal3S4S(b1-4)GlcNAc = biological target: Gal3S4S(b1-4)GlcNAc
In short: as §1

Gal3S6S(b1-4)GlcNAc = biological target: Gal3S6S(b1-4)GlcNAc
In short: as §1

[2] = biological target: GalNAc(b1-4)GlcNAc(b1-2)Man
In short: as §1

[3] = biological target: GlcNAc(a1-4)Gal(b1-4)GlcNAc(b1-3)Gal(b1-4)GlcNAc
In short: as §1

[4] = biological target: GlcNAc(b1-2)Man(a1-3)[GlcNAc(b1-2)Man(a1-6)]Man(b1-4)GlcNAc(b1-4)GlcNAc
In short: as §1

[5] = biological target: GlcNAc(b1-2)Man(a1-3)[GlcNAc(b1-2)Man(a1-6)]Man(b1-4)GlcNAc(b1-4)[Fuc(a1-6)]GlcNAc
In short: as §1

[6] = biological target: GlcNAc(b1-3)Gal(b1-4)GlcNAc(b1-3)Gal(b1-4)GlcNAc(b1-3)Gal(b1-4)GlcNAc(b1-3)Gal(b1-4)GlcNAc(b1-2)Man(a1-3)[GlcNAc(b1-3)Gal(b1-4)GlcNAc(b1-3)Gal(b1-4)GlcNAc(b1-3)Gal(b1-4)GlcNAc(b1-3)Gal(b1-4)GlcNAc(b1-2)Man(a1-6)]Man(b1-4)GlcNAc(b1-4)GlcNAc
In short: as §1

[7] = biological target: GlcNAc(b1-3)Gal(b1-4)GlcNAc(b1-3)Gal(b1-4)GlcNAc(b1-3)Gal(b1-4)GlcNAc(b1-3)Gal(b1-4)GlcNAc(b1-2)Man(a1-3)[GlcNAc(b1-3)Gal(b1-4)GlcNAc(b1-3)Gal(b1-4)GlcNAc(b1-3)Gal(b1-4)GlcNAc(b1-3)Gal(b1-4)GlcNAc(b1-2)Man(a1-6)]Man(b1-4)GlcNAc(b1-4)[Fuc(a1-6)]GlcNAc
In short: as §1

[8] = biological target: GlcNAc(b1-3)Gal(b1-4)GlcNAc(b1-3)GalNAc
In short: as §1

[9] = biological target: GlcNAc(b1-3)[GlcNAc(b1-6)]GalNAc
In short: as §1

GlcNAc(b1-6)GalNAc = biological target: GlcNAc(b1-6)GalNAc
In short: as §1

Kdn(a2-3)Gal(b1-4)Glc = biological target: Kdn(a2-3)Gal(b1-4)Glc
In short: as §1

[10] = biological target: Man(a1-2)Man(a1-3)[Man(a1-6)]Man(a1-6)[Man(a1-2)Man(a1-3)]Man(b1-4)GlcNAc(b1-4)GlcNAc
In short: as §1

[11] = biological target: Man(a1-3)[Man(a1-6)]Man(b1-4)GlcNAc(b1-4)GlcNAc
In short: as §1

[12] = biological target: Neu5Ac(a2-3)Gal(b1-4)[Fuc(a1-3)]GlcNAc(b1-3)Gal(b1-4)GlcNAc
In short: as §1

[13] = biological target: Neu5Ac(a2-3)Gal6S(b1-4)[Fuc(a1-3)]GlcNAc
In short: as §1

[14] = biological target: Neu5Ac(a2-6)Gal(b1-3)GlcNAc(b1-3)[Gal(b1-4)GlcNAc(b1-6)]Gal(b1-4)Glc
In short: as §1

[15] = biological target: Neu5Ac(a2-8)Neu5Ac(a2-3)Gal(b1-3)GalNAc(b1-4)[Neu5Ac(a2-8)Neu5Ac(a2-3)]Gal(b1-4)Glc
In short: as §1

[16] = biological target: Neu5Ac(a2-8)Neu5Ac(a2-3)Gal(b1-4)GlcNAc
In short: as §1

[17] = biological target: Neu5Gc(a2-3)Gal(b1-4)GlcNAc(b1-3)Gal(b1-4)GlcNAc(b1-2)Man(a1-3)[Neu5Gc(a2-3)Gal(b1-4)GlcNAc(b1-3)Gal(b1-4)GlcNAc(b1-2)Man(a1-6)]Man(b1-4)GlcNAc(b1-4)GlcNAc
In short: as §1

[18] = biological target: Neu5Gc(a2-6)Gal(b1-4)GlcNAc
In short: as §1

[19] = biological target: Neu5Gc(a2-8)Neu5Gc(a2-3)Gal(b1-4)GlcNAc
In short: as §1

B1: Gal 3C (Homo sapiens), P17931 (protein)
chain: YGAPAGPLIVPYNLPLPGGVVPRMLITILGTVKPNANRIALDFQRGNDVAFHFNPRFNENNRRVIVCNTKLDNNWGREERQSVFPFESGKPFKIQVLVEPDHFKVAVNDAHLLQYNHRVKKLNEISKLGISGDIDLTSASYTMI
For B1, the “glycan array binding signal (z-score)” value [1] was -0.244, the “glycan array binding signal (z-score)” value (Gal3S(b1-3)GalNAc) was -0.289 and the “glycan array binding signal (z-score)” value (Gal3S4S(b1-4)GlcNAc) was -0.291. The “glycan array binding signal (z-score)” value (Gal3S6S(b1-4)GlcNAc) was -0.289, the “glycan array binding signal (z-score)” value [2] was -0.274 and the “glycan array binding signal (z-score)” value [3] was -0.2. For the same binder, the “glycan array binding signal (z-score)” value [4] was -0.279, the “glycan array binding signal (z-score)” value [5] was -0.196 and the “glycan array binding signal (z-score)” value [6] was 4.63. The “glycan array binding signal (z-score)” value [7] was 4.02, the “glycan array binding signal (z-score)” value [8] was -0.286 and the “glycan array binding signal (z-score)” value [9] was -0.331. For the same binder, the “glycan array binding signal (z-score)” value (GlcNAc(b1-6)GalNAc) was -0.322, the “glycan array binding signal (z-score)” value (Kdn(a2-3)Gal(b1-4)Glc) was -0.237 and the “glycan array binding signal (z-score)” value [10] was -0.298. For the same binder, the “glycan array binding signal (z-score)” value [11] was -0.065, the “glycan array binding signal (z-score)” value [12] was -0.191 and the “glycan array binding signal (z-score)” value [13] was -0.327. The “glycan array binding signal (z-score)” value [14] was -0.3, the “glycan array binding signal (z-score)” value [15] was -0.226 and the “glycan array binding signal (z-score)” value [16] was -0.266. For the same binder, the “glycan array binding signal (z-score)” value [17] was -0.152, the “glycan array binding signal (z-score)” value [18] was -0.31 and the “glycan array binding signal (z-score)” value [19] was -0.336.
